Most compounds without a hit are left out; they make up all but 11% or so of the library.
NS1 inh – qHTS Assay for Inhibitors of Influenza NS1 Protein Function; Potency, µM (highest dose often 46.1 µM), for inactives: top-dose activity, positive = more growth; 270,000 tested, 0.4% active; AID 2326, 2010; calls by dose curve; further: actives are rising curves; nearly all actives have a fitted effect of over 50% in size
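Compounds were scored for reversing the slow growth caused by influenza A NS1 in S. cerevisiae, measured by optical density at 600 nm. Assay medium contained 2% galactose at pH 6.0; NS1-free yeast of the same strain were the positive control.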
Sm TGR inh – qHTS Assay for the Inhibitors of Schistosoma Mansoni Peroxiredoxins | Potency, µM (doses to about 114 µM), without a hit: at the top dose activity change, negative = inhibition, usual class: inhibitors | Schistosoma mansoni thioredoxin glutathione reductase (TGR), Q962Y6 | 360,000 tested, 3% active | purified TGR, DTNB reduction, TNB absorbance 405 nm | AID 485364, 2010; further: on the % scale 0 is the no-effect control and ±100 the full control effect; nearly all actives have a fitted effect of over 60% in size
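TGR 20 nM + NADPH 100 uM (dispensed conc.), cpd preinc 15 min RT; start with NADPH (500 uM addition) then DTNB (15 mM addition). Kinetic TNB absorbance, 405 nm filter. Four-parameter Hill fit across titration.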
Pf growth 48h – Primary qHTS for delayed death inhibitors of the malarial parasite plastid, 48 hour incubation. AID 504832, 2011. 310,000 tested, 5.9% active. Potency, µM (top dose mostly 28.7 µM), for the others: at the top dose activity change, negative = inhibition, hits mostly inhibitors. P. falciparum luciferase growth in erythrocytes, 48 h; further: on the % scale 0 is the no-effect control and ±100 the full control effect
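Luciferase-expressing parasites in RBCs, 2% Hct / 0.1% parasitemia final; RPMI 1640 + 0.5% Albumax; 37 C, 5% CO2, one generation; luminescence read-out, lower signal = inhibition.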
AMA1 RON2 block – qHTS for Inhibitors of AMA1-RON; Towards Development of Antimalarial Drug Lead: Primary Screen. AlphaScreen AMA1-biotinylated RON2 peptide binding. Plasmodium falciparum AMA1 (3D7) - RON2 peptide interaction. Potency, µM (series often up to 58.2 µM), for inactives: top-dose activity change, negative = inhibition, actives largely listed as inhibitors. 360,000 tested, 0.2% active. AID 720542, 2013;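 further: 0% = vehicle wells and -100% = peptide control; nearly all actives have a fitted effect of over 45% in size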
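AMA1 (3D7) with his tag at 25 nM final met compounds first, then biotinylated RON2 peptide at 25 nM; detection used donor plus acceptor beads, 10 µg/mL apiece, read by AlphaScreen after 30 min at room temperature.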
Pf growth 96h – Primary qHTS for delayed death inhibitors of the malarial parasite plastid, 96 hour incubation | P. falciparum luciferase reporter growth, 96 h | Potency, µM (top dose mostly 28.7 µM), for inactives: top-dose activity change, negative = inhibition, usual class: inhibitors | 320,000 tested, 6.9% active; further: on the % scale 0 is the no-effect control and ±100 the full control effect
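Two-generation exposure (96 h) targets delayed-death phenotype. Reporter parasites carrying integrated firefly luciferase, in red cells at 2% hematocrit and 0.05% parasitemia final, kept at 37 C, 5% CO2; luminescence loss indicates inhibition.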
An asterisk follows results filed as active. Unless noted, the call rests on the fitted dose curve; in most records, active means well fitted curve in the direction sought with a large enough effect; inconclusive means small, poorly fitted or top-dose-only effect, or another doubt; inactive means no such curve, though single readings can be large; an effect the other way counts as inactive or inconclusive. Potency means the concentration at half of the fitted maximal effect.

Results for Cc1cccc(NC(=O)C(=O)c2cc(C)n(-c3ccccc3)c2C)c1C ?
Sm TGR inh: 7%

What do the screens show for `CC(C)c1cccc(O)c(=O)c1`?
NS1 inh: -45%; Sm TGR inh: inconclusive; Pf growth 48h: 2.9µM*; AMA1 RON2 block: 82%; Pf growth 96h: 3.3µM*

Results for O=C(Nc1ccccc1N1CCCCC1)c1ccc(F)c(S(=O)(=O)N2CCOCC2)c1 ?
Sm TGR inh: 4%; Pf growth 48h: 13µM*; AMA1 RON2 block: -5%; Pf growth 96h: inconclusive

How did COc1cccc(/C=N/NC(=S)Nc2cccc(C(=O)O)c2)c1O do in these assays?
Sm TGR inh: 1%; Pf growth 48h: inactive; AMA1 RON2 block: -80%; Pf growth 96h: inconclusive

What do the screens show for `CC1(C)C(=O)OC(c2cc(Br)ccc2O)C(C)(C)C1=O` (stereo not given)?
NS1 inh: -5%; Sm TGR inh: 2%; Pf growth 48h: 12µM*; AMA1 RON2 block: -10%; Pf growth 96h: 31%

How did Nc1c(C(=O)NCc2ccccc2)sc2nc(N3CCOCC3)c3c(c12)CCCC3 do in these assays?
NS1 inh: 15%; Sm TGR inh: -17%; Pf growth 48h: inconclusive; AMA1 RON2 block: -4%; Pf growth 96h: 12µM*

Results for CC1CCC(NC(=O)C2(C)Cc3ccccc3C(=O)N2Cc2ccc(F)cc2)CC1 (stereo not given) ?
Sm TGR inh: 7%

How did CCOC(=O)c1sc2ncn(CC(=O)N(CC)CC)c(=O)c2c1C do in these assays?
NS1 inh: -15%; Sm TGR inh: -20%; Pf growth 48h: -3%; AMA1 RON2 block: -1%; Pf growth 96h: inconclusive

Results for Cc1cccc(Cn2c(N3CCN(C)CC3)nc3c2c(=O)n(C)c(=O)n3C)c1 ?
NS1 inh: -3%; Sm TGR inh: -15%; Pf growth 48h: 7%; AMA1 RON2 block: 4%; Pf growth 96h: 366%

How did CC1(C(=O)NS(=O)(=O)c2cccc(Cl)c2)CCN1C(=O)C1(c2ccccc2)CC1 (stereo not given) do in these assays?
AMA1 RON2 block: -5%

Results for CCOC(=O)CCC(NC(=O)c1ccc(NCN2C(=O)CCC2=O)cc1)C(=O)OCC (stereo not given) ?
NS1 inh: 10%; Sm TGR inh: 5%; Pf growth 48h: -8%; AMA1 RON2 block: 0%; Pf growth 96h: 2%

How did COc1ccc(OC)c(CNC(=O)C2CCN(S(=O)(=O)N3CCC(C)CC3)CC2)c1 do in these assays?
NS1 inh: -10%; Sm TGR inh: -9%; Pf growth 48h: 1%; AMA1 RON2 block: -2%; Pf growth 96h: 12µM*

What do the screens show for `C=CCN1CCN(C(=O)c2ccc(-c3ccccc3)cc2)CC1`?
NS1 inh: -15%; Sm TGR inh: -20%; Pf growth 48h: 12%; AMA1 RON2 block: 5%; Pf growth 96h: 1.3µM*

How did Cc1ccc2cc(C)c3nnc(SCC(=O)N4CCCc5ccccc54)n3c2c1C do in these assays?
NS1 inh: 11%; Sm TGR inh: -4%; Pf growth 48h: 9.3µM*; Pf growth 96h: 5.2µM*

What do the screens show for `CC(C)(C)OC(=O)[C@H](Cc1ccccc1)NC(=O)c1nc[nH]c1C(=O)NC1CCN(C(=O)OC(C)(C)C)CC1`?
NS1 inh: 12%; Sm TGR inh: -17%; Pf growth 48h: 4.7µM*; AMA1 RON2 block: 101%; Pf growth 96h: 3.3µM*

How did COc1ccc(OC)c(C2C3=C(N=C4SCC(=O)N42)c2ccccc2CC3)c1 (stereo not given) do in these assays?
NS1 inh: inconclusive; Sm TGR inh: inconclusive; Pf growth 48h: inconclusive; AMA1 RON2 block: 13%; Pf growth 96h: inconclusive

Results for CCOC(=O)c1c(CN2CCN(CCO)CC2)n(C)c2cc(Br)c(OC)cc12 ?
NS1 inh: -3%; Sm TGR inh: -20%; Pf growth 48h: 10µM*; AMA1 RON2 block: -7%; Pf growth 96h: 36%

What do the screens show for `OCC1(Cc2ccc(F)cc2)CCCN(CCCC(F)(F)F)C1` (stereo not given)?
NS1 inh: 2%; Sm TGR inh: 0%; Pf growth 48h: inconclusive; AMA1 RON2 block: 0%; Pf growth 96h: 332%

High-throughput results as filed in PubChem BioAssay.
